These results are taken from ChEMBL document CHEMBL1961873, “Compounds: GSK PKIS; Assays: Nanosyn kinase panel” (2012).

Test [1] addresses MAP/microtubule affinity-regulating kinase 3 (Homo sapiens) (UniProt P27448). The settings on record: at 1 µM.
Test [2] addresses T1, MAP/microtubule affinity-regulating kinase 4 (Homo sapiens) (UniProt Q96L34).
T1 sequence (whole entry): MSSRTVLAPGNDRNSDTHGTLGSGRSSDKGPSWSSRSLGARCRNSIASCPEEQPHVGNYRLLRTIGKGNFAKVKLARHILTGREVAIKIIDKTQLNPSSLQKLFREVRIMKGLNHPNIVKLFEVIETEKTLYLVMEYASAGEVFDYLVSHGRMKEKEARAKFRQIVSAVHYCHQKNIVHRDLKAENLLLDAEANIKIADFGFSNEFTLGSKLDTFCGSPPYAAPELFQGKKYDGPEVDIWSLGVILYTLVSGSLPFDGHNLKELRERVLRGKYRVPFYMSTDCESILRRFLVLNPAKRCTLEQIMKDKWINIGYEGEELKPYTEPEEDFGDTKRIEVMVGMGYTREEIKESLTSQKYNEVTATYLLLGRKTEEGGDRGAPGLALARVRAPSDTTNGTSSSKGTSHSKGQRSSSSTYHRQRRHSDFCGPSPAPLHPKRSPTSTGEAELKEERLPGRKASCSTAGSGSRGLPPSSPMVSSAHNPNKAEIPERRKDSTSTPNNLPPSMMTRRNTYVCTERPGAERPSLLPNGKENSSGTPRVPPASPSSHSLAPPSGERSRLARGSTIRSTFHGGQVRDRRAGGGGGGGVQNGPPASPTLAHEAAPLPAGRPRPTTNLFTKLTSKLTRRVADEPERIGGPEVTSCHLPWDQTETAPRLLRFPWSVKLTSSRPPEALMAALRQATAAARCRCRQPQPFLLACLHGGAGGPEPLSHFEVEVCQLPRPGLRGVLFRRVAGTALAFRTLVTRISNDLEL
Conditions: at 0.1 µM.

In test [3] the target is T1, MAP/microtubule affinity-regulating kinase 4 (Homo sapiens). Conditions: at 1 µM.
The target of test [4] is Maternal embryonic leucine zipper kinase (Homo sapiens) (UniProt Q14680). The settings on record: at 0.1 µM.
Sequence of Maternal embryonic leucine zipper kinase (Homo sapiens) (Q14680 whole entry, looked up): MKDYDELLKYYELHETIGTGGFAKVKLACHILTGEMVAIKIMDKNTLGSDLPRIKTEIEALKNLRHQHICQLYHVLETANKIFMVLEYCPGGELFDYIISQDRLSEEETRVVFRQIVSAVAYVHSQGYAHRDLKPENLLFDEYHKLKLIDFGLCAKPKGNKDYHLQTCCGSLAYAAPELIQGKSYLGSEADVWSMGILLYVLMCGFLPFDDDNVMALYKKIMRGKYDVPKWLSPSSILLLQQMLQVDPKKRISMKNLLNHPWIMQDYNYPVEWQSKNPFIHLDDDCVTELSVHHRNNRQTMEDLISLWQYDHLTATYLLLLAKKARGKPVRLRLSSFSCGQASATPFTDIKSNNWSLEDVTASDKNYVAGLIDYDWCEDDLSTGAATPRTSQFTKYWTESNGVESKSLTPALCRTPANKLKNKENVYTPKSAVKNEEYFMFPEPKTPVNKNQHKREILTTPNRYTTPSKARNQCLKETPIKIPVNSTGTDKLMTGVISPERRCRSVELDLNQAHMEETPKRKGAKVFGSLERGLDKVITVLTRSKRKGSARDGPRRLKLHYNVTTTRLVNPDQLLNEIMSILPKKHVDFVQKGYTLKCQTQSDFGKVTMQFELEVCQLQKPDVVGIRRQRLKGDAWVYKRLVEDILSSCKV
For test [5] the target is unchanged. The settings on record: at 1 µM.
Test [6] addresses MAP kinase-interacting serine/threonine-protein kinase 1 (Homo sapiens) (UniProt Q9BUB5). The settings on record: at 0.1 µM.
For test [7] the target is unchanged. Conditions: at 1 µM.
The target of test [8] is MAP kinase-interacting serine/threonine-protein kinase 2 (Homo sapiens) (UniProt Q9HBH9). Conditions: at 0.1 µM.
Sequence of MAP kinase-interacting serine/threonine-protein kinase 2 (Homo sapiens) (Q9HBH9 whole entry, looked up): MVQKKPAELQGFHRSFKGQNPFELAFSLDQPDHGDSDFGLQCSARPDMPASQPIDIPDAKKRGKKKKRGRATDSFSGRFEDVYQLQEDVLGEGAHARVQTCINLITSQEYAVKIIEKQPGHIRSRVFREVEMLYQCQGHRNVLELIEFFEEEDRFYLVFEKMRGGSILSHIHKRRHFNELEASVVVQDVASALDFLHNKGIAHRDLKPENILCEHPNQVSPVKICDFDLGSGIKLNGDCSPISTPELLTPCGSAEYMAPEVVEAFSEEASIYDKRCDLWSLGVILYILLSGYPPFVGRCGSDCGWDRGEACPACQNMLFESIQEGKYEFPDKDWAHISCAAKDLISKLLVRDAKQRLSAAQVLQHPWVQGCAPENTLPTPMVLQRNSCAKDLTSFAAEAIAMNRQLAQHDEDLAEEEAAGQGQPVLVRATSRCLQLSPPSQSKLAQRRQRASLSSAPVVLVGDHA
For test [9] the target is unchanged. The settings on record: at 1 µM.
In test [10] the target is Serine/threonine-protein kinase MARK2 (Homo sapiens) (UniProt Q7KZI7). Conditions: at 0.1 µM.
Sequence of Serine/threonine-protein kinase MARK2 (Homo sapiens) (Q7KZI7 whole entry): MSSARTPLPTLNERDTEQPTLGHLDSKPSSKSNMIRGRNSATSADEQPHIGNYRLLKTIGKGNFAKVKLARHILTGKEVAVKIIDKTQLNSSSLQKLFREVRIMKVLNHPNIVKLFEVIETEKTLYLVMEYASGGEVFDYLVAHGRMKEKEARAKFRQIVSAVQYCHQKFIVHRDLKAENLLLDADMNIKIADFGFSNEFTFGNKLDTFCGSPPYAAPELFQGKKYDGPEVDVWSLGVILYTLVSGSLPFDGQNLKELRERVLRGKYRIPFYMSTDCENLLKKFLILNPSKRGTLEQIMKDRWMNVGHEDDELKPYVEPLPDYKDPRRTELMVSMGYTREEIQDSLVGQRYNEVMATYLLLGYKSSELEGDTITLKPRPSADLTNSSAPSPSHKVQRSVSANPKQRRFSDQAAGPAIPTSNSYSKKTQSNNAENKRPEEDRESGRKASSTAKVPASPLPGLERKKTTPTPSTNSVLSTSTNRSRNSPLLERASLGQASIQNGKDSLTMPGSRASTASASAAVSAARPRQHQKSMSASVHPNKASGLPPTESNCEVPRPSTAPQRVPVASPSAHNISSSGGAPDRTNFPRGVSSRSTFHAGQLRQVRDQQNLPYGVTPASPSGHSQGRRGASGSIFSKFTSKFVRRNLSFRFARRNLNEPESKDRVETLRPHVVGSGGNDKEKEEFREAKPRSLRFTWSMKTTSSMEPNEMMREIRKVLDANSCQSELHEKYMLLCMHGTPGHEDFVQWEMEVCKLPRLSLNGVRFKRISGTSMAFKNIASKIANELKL
Test [11] shares this target. Conditions: at 1 µM.
Test [12] addresses PAS domain-containing serine/threonine-protein kinase (Homo sapiens) (UniProt Q96RG2). Conditions: at 0.1 µM.
The target is the same in test [13]. Conditions: at 1 µM.
The target in test [14] is Phosphorylase b kinase gamma catalytic chain, skeletal muscle/heart isoform (Homo sapiens) (UniProt Q16816). Conditions: at 0.1 µM.
Sequence of Phosphorylase b kinase gamma catalytic chain, skeletal muscle/heart isoform (Homo sapiens) (Q16816 whole entry, looked up, canonical isoform): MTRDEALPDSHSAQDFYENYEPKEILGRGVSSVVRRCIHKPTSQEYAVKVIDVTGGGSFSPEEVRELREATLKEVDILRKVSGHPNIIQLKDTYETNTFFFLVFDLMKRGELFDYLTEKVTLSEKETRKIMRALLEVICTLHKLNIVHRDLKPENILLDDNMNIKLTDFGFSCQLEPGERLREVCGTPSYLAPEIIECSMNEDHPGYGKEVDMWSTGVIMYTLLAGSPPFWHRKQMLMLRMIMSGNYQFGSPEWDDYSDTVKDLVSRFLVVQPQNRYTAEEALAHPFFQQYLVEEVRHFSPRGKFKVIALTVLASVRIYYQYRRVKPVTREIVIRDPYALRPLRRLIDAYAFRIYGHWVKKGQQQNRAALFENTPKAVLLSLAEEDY
Test [15] shares this target. Conditions: at 1 µM.
In test [16] the target is T2, Phosphorylase b kinase gamma catalytic chain, liver/testis isoform (Homo sapiens) (UniProt P15735).
T2 sequence (whole entry): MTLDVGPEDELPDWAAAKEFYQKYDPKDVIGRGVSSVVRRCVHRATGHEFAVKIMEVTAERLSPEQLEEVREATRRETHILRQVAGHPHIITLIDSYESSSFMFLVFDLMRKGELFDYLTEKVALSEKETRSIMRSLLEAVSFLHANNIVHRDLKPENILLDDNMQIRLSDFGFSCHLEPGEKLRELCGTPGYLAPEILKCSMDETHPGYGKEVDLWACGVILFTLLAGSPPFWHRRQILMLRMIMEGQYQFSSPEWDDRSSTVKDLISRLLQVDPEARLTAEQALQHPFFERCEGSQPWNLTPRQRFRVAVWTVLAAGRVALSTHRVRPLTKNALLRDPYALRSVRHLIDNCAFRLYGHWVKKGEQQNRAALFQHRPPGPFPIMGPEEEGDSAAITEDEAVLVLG
Conditions: at 0.1 µM.

Test [17] addresses T2, Phosphorylase b kinase gamma catalytic chain, liver/testis isoform (Homo sapiens). The settings on record: at 1 µM.
Test [18] concerns the target Serine/threonine-protein kinase pim-1 (Homo sapiens) (UniProt P11309). Conditions: at 0.1 µM.
Test [19] shares this target. The settings on record: at 1 µM.
The target in test [20] is Serine/threonine-protein kinase pim-2 (Homo sapiens) (UniProt Q9P1W9). Conditions: at 0.1 µM.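 Further: reported value is the mean percent inhibition of PIM2, measured in the GSK PKIS kinase inhibitor set screen.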

Sequence of MAP/microtubule affinity-regulating kinase 3 (Homo sapiens) (P27448 whole entry, looked up): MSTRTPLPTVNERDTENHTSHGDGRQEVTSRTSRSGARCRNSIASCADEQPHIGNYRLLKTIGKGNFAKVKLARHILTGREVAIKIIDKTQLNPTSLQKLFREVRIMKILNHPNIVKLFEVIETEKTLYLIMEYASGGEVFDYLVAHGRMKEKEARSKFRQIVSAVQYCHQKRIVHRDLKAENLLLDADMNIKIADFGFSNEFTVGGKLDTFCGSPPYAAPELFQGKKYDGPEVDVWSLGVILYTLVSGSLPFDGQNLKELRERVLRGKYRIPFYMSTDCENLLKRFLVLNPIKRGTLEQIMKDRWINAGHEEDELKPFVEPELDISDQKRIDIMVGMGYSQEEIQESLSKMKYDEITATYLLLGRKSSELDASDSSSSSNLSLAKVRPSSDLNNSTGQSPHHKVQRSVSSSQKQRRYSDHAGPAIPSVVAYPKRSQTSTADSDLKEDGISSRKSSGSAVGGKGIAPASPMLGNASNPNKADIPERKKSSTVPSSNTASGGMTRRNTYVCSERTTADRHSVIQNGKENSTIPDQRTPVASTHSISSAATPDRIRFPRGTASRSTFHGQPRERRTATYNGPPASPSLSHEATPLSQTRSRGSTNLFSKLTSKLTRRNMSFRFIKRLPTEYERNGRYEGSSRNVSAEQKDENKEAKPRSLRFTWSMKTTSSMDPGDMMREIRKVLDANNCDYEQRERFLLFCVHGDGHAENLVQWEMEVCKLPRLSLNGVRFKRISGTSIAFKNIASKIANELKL
Sequence of PAS domain-containing serine/threonine-protein kinase (Homo sapiens) (Q96RG2 whole entry, the tested form may be a part): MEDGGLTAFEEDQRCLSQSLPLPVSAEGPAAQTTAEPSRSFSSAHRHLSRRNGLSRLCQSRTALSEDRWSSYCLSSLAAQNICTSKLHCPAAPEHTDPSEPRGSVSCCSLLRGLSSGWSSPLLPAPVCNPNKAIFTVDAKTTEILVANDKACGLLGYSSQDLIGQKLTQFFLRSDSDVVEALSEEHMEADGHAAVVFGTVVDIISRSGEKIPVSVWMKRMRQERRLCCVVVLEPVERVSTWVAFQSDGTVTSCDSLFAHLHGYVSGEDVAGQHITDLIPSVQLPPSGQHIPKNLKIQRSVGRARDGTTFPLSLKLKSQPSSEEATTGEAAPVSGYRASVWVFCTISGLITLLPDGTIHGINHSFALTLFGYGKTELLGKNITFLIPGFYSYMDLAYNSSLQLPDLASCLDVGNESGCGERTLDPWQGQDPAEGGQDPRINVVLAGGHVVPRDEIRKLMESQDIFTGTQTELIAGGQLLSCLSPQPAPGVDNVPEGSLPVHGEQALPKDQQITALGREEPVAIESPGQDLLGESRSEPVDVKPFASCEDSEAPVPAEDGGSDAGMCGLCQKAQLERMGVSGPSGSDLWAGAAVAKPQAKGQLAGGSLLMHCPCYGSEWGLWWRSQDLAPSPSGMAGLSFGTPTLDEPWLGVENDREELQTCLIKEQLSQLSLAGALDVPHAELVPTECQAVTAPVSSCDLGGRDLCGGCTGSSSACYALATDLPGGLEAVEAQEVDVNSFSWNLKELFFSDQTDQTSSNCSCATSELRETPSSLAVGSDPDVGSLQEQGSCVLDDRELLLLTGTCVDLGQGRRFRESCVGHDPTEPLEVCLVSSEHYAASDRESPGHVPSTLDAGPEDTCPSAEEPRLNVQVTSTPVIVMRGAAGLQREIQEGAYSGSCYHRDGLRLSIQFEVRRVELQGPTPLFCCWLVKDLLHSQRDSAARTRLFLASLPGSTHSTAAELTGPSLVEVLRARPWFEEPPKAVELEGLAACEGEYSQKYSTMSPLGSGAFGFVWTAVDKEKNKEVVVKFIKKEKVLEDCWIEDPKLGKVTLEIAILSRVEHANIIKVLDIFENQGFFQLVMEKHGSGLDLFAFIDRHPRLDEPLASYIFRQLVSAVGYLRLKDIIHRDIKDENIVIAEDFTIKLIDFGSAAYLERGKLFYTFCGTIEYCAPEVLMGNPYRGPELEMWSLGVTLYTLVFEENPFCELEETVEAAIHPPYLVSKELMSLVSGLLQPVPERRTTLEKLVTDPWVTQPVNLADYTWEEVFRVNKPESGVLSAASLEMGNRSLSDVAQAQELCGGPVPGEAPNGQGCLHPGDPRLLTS
Sequence of MAP kinase-interacting serine/threonine-protein kinase 1 (Homo sapiens) (Q9BUB5 whole entry, looked up): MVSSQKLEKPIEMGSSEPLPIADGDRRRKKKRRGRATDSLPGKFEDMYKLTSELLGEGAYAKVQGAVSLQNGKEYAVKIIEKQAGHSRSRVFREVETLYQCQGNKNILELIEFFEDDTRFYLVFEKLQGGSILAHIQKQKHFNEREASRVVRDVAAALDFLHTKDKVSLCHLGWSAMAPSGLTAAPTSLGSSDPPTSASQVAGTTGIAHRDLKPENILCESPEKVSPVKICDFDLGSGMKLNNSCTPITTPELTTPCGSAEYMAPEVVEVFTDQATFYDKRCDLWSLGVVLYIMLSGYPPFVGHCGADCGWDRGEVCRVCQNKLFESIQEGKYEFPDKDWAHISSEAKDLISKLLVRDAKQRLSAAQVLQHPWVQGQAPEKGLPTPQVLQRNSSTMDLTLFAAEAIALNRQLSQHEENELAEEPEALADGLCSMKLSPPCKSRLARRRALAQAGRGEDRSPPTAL

In the case of `Nc1nc(-c2ccc(F)cc2)c(-c2ccc3ncccc3n2)s1`, the inhibition – broadly, the relative decrease from the control value, in per cent – came out at 3.12% in test [1]; 2.07% in test [2]; 2.43% in test [3]; 4.85% in test [4]; 22.3% in [5]; 4.39% in test [6]. Also, the inhibition in test [7] amounted to 8.56%; in test [8], 1.91%; in [9], 5.26%; in test [10], 0.92%; in test [11], 0.96%; in test [12], 0.84%. Besides, the inhibition was -0.64% in test [13]; 4.41% in test [14]; 7.81% in test [15]; 6.3% in test [16]; 5.79% in test [17]; 0.35% in test [18]. Moreover, the values for the inhibition in test [19] and in [20] were 2.38% and 0.17%, respectively.

Consider `CCc1nn2ncccc2c1-c1ccnc(NC2CC2)n1`, for which the inhibition in test [1] is 3.36%; in test [2] it was 2.15%; in test [3], 2.34%; in [4], 2.14%; in test [5] it was 5.08%; in [6], 5.42%. In addition, the inhibition in [7] was 17.9%; in [8], 2.69%; in [9], 8.83%; in [10], 1.31%; in test [11], 1.56%; in test [12] it was 1.03%. Moreover, the inhibition in [13] is 0.63%; in [14] it was 1.42%; in test [15], 2.68%; in test [16], 2.15%; in test [17], 3.73%; in [18] it was 0.19%. Moreover, the figures for the inhibition in test [19] and in test [20] were 1.72% and 0.29%, respectively.

For `CN1CCC(n2cnc(-c3ccc(F)cc3)c2-c2ccnc(N)n2)CC1`, the inhibition in test [1] is 6.18%; in [2], 0.14%; in [3], 0.48%; in test [4], 2.15%; in test [5], 12.9%; in [6], 8.32%. Further, the inhibition was 41.2% in test [7]; 3.66% in test [8]; 16.9% in test [9]; -1.15% in test [10]; -0.63% in test [11]; -0.52% in test [12]. In addition, the inhibition in [13] was determined as 1.84%; in [14], 1.61%; in test [15], 5.65%; in test [16], 2.82%; in [17], 2.94%; in test [18] it was 2.59%. Also, the inhibition in test [19] came out at 19.3%; in test [20] it was 0.18%.

Consider `CC(C)COC(=O)c1ccc2c(c1)/C(=C/Nc1ccc(S(N)(=O)=O)cc1)C(=O)N2`, for which the inhibition in test [1] was 88.7%; in test [2], 24.6%; in [3], 77.5%; in test [4], 50.1%; in test [5], 93.2%; in test [6], -1.01%. For the same compound, the inhibition was 6.56% in test [7]; 1.73% in test [8]; 13.9% in test [9]; 25.9% in [10]; 70.5% in [11]; 0.36% in [12]. In addition, the inhibition in [13] was 2.64%; in [14], 12.2%; in test [15], 50.5%; in [16], -1.63%; in test [17], 16.4%; in test [18], 3.92%. The inhibition in [19] was 27.8%; in test [20], 0.83%.

`[O-][S+]1CCN(Cc2ccc(-c3ccc4ncnc(Nc5ccc(OCc6cccc(F)c6)c(Cl)c5)c4c3)o2)CC1`: the inhibition came out at 1.78% in test [1]; 3.49% in test [2]; 3.99% in test [3]; 7.16% in test [4]; 5.89% in test [5]; 2.71% in test [6]. The inhibition in [7] worked out at 6.2%; in test [8] it was 1.46%; in [9] it was 6.51%; in [10], 2.19%; in [11], 2.61%; in [12] it was 0.34%. For the same compound, the inhibition worked out at 0.46% in test [13]; 5.93% in test [14]; 8.77% in [15]; 7.01% in test [16]; 6.77% in test [17]; 0.76% in test [18]. Moreover, the inhibition in test [19] stood at 2.24%; in test [20] it was 0.73%.

For the compound `COc1ccc(-c2cc(-c3c[nH]nc3-c3ccccn3)ccn2)cc1`, the inhibition was found to be 5.51% in [1]; 2.2% in [2]; 2.28% in test [3]; 3.77% in test [4]; 8.05% in test [5]; 3.19% in test [6]. Further, the inhibition in test [7] was determined as 7.19%; in [8], 2%; in test [9], 6.65%; in test [10] it was 2.97%; in test [11], 1.63%; in test [12] it was 1.23%. In addition, the inhibition was 0.75% in test [13]; 2.63% in test [14]; 6.04% in [15]; 6.55% in test [16]; 8.39% in [17]; -0.05% in test [18]. The inhibition in [19] is 0.03%; in test [20], 0.36%.
